The results in this text go back to PubChem BioAssay AID2049 (The Scripps Research Institute Molecular Screening Center, 2009).

For the assay, the system named is BCL3. The experiment in a line: STAT3 activation with BCL3 mRNA and toxicity – cell-based, STAT1 reporter, BCL3 qPCR, cytotoxicity, late-stage follow-up (AID 2049). To be noted: human cell reporter; BCL3 mRNA qPCR, at 10 µM, stronger effect = higher value.

Activity calls are given as the source filed them. No rule for the calls is given here.

With `COc1cc(NC(=O)c2cc(C(C)C)on2)c(OC)cc1Cl`, the fold change turned out to be 0.42 and the outcome was “inactive; active”.

As for `CCCc1cc(C(=O)Nc2cc(OC)c(Cl)cc2OC)no1`, the fold change was 1.3 and the compound was classed as active.

For the compound `COc1cc(NC(=O)c2cc(C3CC3)on2)c(OC)cc1Cl`, the fold change came to 2.07 and the outcome is “active; probe”.
